This note sets out measurements from PubChem BioAssay (Tox21).

Where “and” joins values, the source holds several entries; their conditions need not be identical. Equal values may be shown once. Inconclusive results are not listed. Some structures have more than one record in an assay (separate samples or runs), and their calls can disagree. Calls of active or inactive are those of the source. Unless noted, calls come from the whole dose curve; as a rule, active = well fitted curve in the direction sought with a large enough effect in the repeat runs; inconclusive = weak or mixed curves; inactive = no such curve, though single readings can be large; an effect the other way counts as inactive or inconclusive.

A short description of test [1]: qHTS assay to identify small molecule agonists of the estrogen receptor alpha (ER-alpha) signaling pathway in the presence of an antagonist - cell viability counter screen (AID 1259386).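 Note: cells exposed to compounds for 22 h at 37 °C before the viability read; nearly all actives have a fitted effect of over 30% in size.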 Note: potency is the fitted concentration of half-maximal effect. The method, boiled down:
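Read-out: CellTiter-Fluor fluorescence after 1hr reagent incubation, measured in the same wells as the luciferase readout. VM7Luc4E2 cells were exposed to 15 compound concentrations with 10.0nM ICI-182,780 for 22hr at 37C.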
Background: qHTS replaces the single test concentration by a dilution series.

The target of test [2] is Progesterone receptor (Homo sapiens) (UniProt P06401). The test is described as follows: qHTS assay to identify small molecule agonists of the progesterone receptor (PR) signaling pathway (AID 1346784; calls by dose curve; note: nearly all actives have a fitted effect of over 30% in size). The method, boiled down:
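PR-UAS-bla HEK 293T cells carrying a UAS-driven beta-lactamase reporter were seeded in medium with 2% charcoal-stripped FBS, preincubated 6 hr at 37C, then exposed to compounds in DMSO for 16 hr; agonism was read by LiveBLAzer B/G FRET fluorescence.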

Test [3] shares this target. The test is described as follows: qHTS assay to identify small molecule antagonists of the progesterone receptor (PR) signaling pathway (AID 1346795; active = well fitted inhibition curve with a large enough effect in the signal ratio in the repeat runs, not every such curve was filed as active; the % refers to the signal ratio). The method, boiled down: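 PR-UAS-bla HEK293T cells carrying a UAS-driven beta-lactamase reporter were plated in medium with 2% charcoal-stripped FBS and rested 6 hr at 37C. Compounds were added with 1 nM R5020 (final) for 16 hr, then FRET substrate loaded 2 hr at room temperature.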

Test [4] can be described thus: qHTS assay to identify small molecule antagonists of the progesterone receptor (PR) signaling pathway - cell viability counter screen (AID 1346798). Note: series mostly up to about 92 µM; nearly all actives have a fitted effect of over 50% in size. The method, boiled down:
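PR-UAS-bla HEK293T cells in medium with 2% charcoal-stripped FBS were treated with compounds plus R5020 for 16 hr at 37C. Cell viability was then read by CellTiter-Glo luminescence after 30 min at room temperature in the same wells.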

Test [5] in a line: qHTS assay to identify small molecule agonists of the progesterone receptor (PR) signaling pathway - cell viability counter screen (AID 1346799; calls by dose curve; note: nearly all actives have a fitted effect of over 45% in size). The method, boiled down: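 PR-UAS-bla HEK293T cells, 3,000 per well in medium with 2% charcoal-stripped FBS, were preincubated 6 hr at 37C, then exposed to compounds for 16 hr; viability was read as CellTiter-Glo luminescence after 30 min at room temperature.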

Test [6] in a line: qHTS assay to identify small molecule antagonists of the TGF-beta/Smad signaling pathway - cell viability counter screen (AID 1346824). Note: nearly all actives have a fitted effect of over 50% in size. The method, boiled down: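 Cytotoxicity counter-screen run in the same wells as the beta-lactamase Smad reporter read: CellTiter-Glo luminescence after 30 min at room temperature. HEK 293T SBE-bla cells had 5 hr compound exposure at 37 C with TGF-beta1 (0.25 ng/mL stock).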

The nature of test [7]: qHTS assay to identify small molecule agonists of the TGF-beta/Smad signaling pathway - cell viability counter screen (AID 1346829). Note: top concentration of the series differs between compounds; nearly all actives have a fitted effect of over 45% in size. The method, boiled down:
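SBE-bla HEK 293T cells plated overnight, compound exposure 5 hr at 37 C. Viability read in the same wells by CellTiter-Glo luminescence after 30 min at room temperature, following the beta-lactamase read.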

A short description of test [8]: qHTS assay to identify small molecule agonists of the TGF-beta/Smad signaling pathway (AID 1346859; active = well fitted activation curve with a large enough effect in the signal ratio in the repeat runs, not every such curve was filed as active; the % refers to the signal ratio; note: series mostly up to about 77 µM). The method, boiled down: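 HEK 293T cells stably carrying a beta-lactamase reporter driven by the Smad binding element were seeded overnight, exposed to DMSO-dissolved compounds for 5 hr at 37 C, 5% CO2, then loaded with FRET substrate for 2 hr at room temperature.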

In test [9] the target is Thyrotropin-releasing hormone receptor (Homo sapiens) (UniProt P34981). The test is described as follows: qHTS assay to identify small molecule agonists of the thyrotropin-releasing hormone receptor (TRHR) signaling pathway (AID 1346891; calls by dose curve; note: series mostly up to about 58 µM). The method, boiled down: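 TRHR-expressing HEK293 cells were plated 18 h at 37 °C/5% CO2, loaded with calcium dye 2 h at 37 °C, then given compound in DMSO; fluorescence was read kinetically for 3 min at 1 s intervals.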
Thyrotropin-releasing hormone receptor (Homo sapiens), sequence (P34981 whole entry, looked up): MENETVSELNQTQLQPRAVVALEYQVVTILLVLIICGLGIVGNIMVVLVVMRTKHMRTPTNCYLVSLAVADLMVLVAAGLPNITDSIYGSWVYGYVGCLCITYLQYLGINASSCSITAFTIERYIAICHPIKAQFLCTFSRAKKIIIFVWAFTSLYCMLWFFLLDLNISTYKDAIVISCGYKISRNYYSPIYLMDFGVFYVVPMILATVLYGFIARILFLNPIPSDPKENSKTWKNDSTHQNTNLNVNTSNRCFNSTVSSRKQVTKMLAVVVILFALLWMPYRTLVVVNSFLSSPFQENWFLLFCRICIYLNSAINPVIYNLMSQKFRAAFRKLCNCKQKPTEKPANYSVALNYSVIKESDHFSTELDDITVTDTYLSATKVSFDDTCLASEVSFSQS

A short description of test [10]: Human pregnane X receptor (PXR) small molecule agonists, qHTS cell viability counter screen (AID 1346977). Note: nearly all actives have a fitted effect of over 50% in size. Note: potency is the fitted concentration of half-maximal effect. The method, boiled down:
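PXR-Luc HepG2 cells in medium with 5% charcoal-stripped FBS were pre-incubated 5hr, then exposed to compounds for 24hr at 37C. Viability was read in the same wells by CellTiter-Fluor fluorescence, reagent added after 23hr with a 1hr incubation.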

Test [11] in a line: Caspase-3/7 induction in CHO-K1 cells by small molecules, qHTS cell viability counter screen (AID 1346979). Note: nearly all actives have a fitted effect of over 35% in size. Note: potency is the fitted concentration of half-maximal effect. The method, boiled down: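 Wild-type CHO-K1 cells were seeded at 1,500 per well, rested 5hr at 37 C, then exposed to compounds in DMSO. After 16hr, CellTiter-Fluor reagent was added and fluorescence read 1hr later as the viability measure.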
Test [12] is described as follows: Caspase-3/7 induction in CHO-K1 cells by small molecules, qHTS assay (AID 1346980). Note: nearly all actives have a fitted effect of over 15% in size. The method, boiled down: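 Luminescent Caspase-Glo 3/7 read (30min, room temperature) quantified apoptosis induction. Cells were wild-type CHO-K1, treated with compound for 17hr at 37 C and 5% CO2.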
A short description of test [13]: Caspase-3/7 induction in HepG2 cells by small molecules, qHTS cell viability counter screen (AID 1346981). Note: nearly all actives have a fitted effect of over 30% in size. Note: potency is the fitted concentration of half-maximal effect. The method, boiled down: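 Fluorescence read-out of live-cell protease activity (CellTiter-Fluor) after 1 hr with reagent. This was measured in the same wells as the caspase-3/7 luminescence, on HepG2 cells exposed to DMSO-dissolved compounds for 16 hr at 37 C.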

Test [14] deals with Nuclear receptor subfamily 1 group I member 2 (Homo sapiens) (UniProt O75469). The test is described as follows: Human pregnane X receptor (PXR) small molecule agonists, qHTS assay (AID 1346982). Note: nearly all actives have a fitted effect of over 35% in size. The method, boiled down: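 HepG2 PXR-Luc reporter line, 5% charcoal-stripped FBS; 5 hr pre-incubation, compound (DMSO) 24 hr at 37 C/5% CO2; ONE-Glo 30 min RT; luminescence read-out.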
Nuclear receptor subfamily 1 group I member 2 (Homo sapiens), sequence (O75469 whole entry, looked up): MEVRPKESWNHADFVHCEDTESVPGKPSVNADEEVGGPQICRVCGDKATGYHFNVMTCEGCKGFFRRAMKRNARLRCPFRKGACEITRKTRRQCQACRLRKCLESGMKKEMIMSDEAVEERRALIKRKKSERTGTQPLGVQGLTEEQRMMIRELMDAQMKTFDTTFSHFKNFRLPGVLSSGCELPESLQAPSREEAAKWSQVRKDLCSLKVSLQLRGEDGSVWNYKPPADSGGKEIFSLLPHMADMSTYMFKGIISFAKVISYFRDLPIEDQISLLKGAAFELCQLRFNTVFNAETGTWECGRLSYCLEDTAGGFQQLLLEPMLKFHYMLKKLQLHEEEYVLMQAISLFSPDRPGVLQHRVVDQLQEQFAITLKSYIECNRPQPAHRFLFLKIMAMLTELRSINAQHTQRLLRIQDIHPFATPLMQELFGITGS

The target in test [15] is Cytochrome P450 2D6 (Homo sapiens) (UniProt P10635). Briefly: Cytochrome P450 Family 2 Subfamily D Member 6 (CYP2D6) small molecule antagonists: luciferase reporter qHTS assay (AID 1671196). Note: nearly all actives have a fitted effect of over 50% in size. Note: potency is the fitted concentration of half-maximal effect. The method, boiled down: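 Luminogenic proluciferin substrate, CYP2D6 enzyme; 10 min RT preincubation with compound, NADPH regeneration system added, 1 h RT. Stop/detection reagent, 20 min RT, luminescence read (RLU). Signal proportional to CYP activity.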
Cytochrome P450 2D6 (Homo sapiens), sequence (P10635 whole entry, looked up): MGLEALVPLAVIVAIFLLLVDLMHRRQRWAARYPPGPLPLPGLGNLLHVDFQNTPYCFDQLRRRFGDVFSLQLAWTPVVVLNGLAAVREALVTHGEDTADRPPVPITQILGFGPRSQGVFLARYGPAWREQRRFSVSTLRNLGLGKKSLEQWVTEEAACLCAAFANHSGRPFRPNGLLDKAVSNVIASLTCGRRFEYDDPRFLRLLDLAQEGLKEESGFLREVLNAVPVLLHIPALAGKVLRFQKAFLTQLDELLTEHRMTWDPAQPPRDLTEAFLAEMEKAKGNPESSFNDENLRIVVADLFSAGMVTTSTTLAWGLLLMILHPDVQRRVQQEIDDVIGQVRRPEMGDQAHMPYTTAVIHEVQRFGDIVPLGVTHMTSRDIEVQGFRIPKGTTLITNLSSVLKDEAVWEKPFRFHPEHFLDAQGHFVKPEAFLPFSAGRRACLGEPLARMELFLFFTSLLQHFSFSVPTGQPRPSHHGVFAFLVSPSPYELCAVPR
(In general: A reporter such as luciferase makes a cellular process visible.)

Test [16] in a line: Caspase-3/7 induction in HepG2 cells by small molecules, qHTS assay (AID 1346978). Note: nearly all actives have a fitted effect of over 15% in size. The method, boiled down: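 Caspase-3/7 induction was measured by Caspase-Glo 3/7 luminescence (30 min, room temperature) after a 17 hr compound exposure of wild-type HepG2 cells seeded at 2,000 per well and pre-incubated 5 hr.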
Test [17] addresses Thyrotropin-releasing hormone receptor (Homo sapiens) (UniProt P34981). Briefly: qHTS assay to identify small molecule antagonists of the thyrotropin-releasing hormone receptor (TRHR) signaling pathway (AID 1346877; active = well fitted inhibition curve with a large enough effect in the repeat runs, not every such curve was filed as active; note: series mostly up to about 51 µM). The method, boiled down:
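HEK293/TRHR cells, 18 h, 37 °C; Ca2+ dye 2 h; cpd 5 min RT; TRH 1 nM final; fluorescence read 3 min, 1 s intervals; 15 concs, triplicate.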

Test [18] deals with Nuclear receptor subfamily 1 group I member 2 (Rattus norvegicus) (UniProt Q9R1A7). Briefly: Rat pregnane X receptor (rPXR) activation by small molecules, qHTS assay (AID 1346983). Note: nearly all actives have a fitted effect of over 20% in size. The settings on record: rPXR luciferase reporter cells, One-Glo luminescence, 24 h; stronger effect = higher value. The method, boiled down:
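Luminescent readout (One-Glo luciferase, 30 min room temperature) followed 24 hr compound treatment at 37 C of rPXR cells plated 2,000 per well and preincubated 5hr; qHTS format with compounds delivered in DMSO.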
% is set by controls: 0 for no effect and ±100 for the full control effect.

Progesterone receptor (Homo sapiens), sequence (P06401 whole entry, looked up): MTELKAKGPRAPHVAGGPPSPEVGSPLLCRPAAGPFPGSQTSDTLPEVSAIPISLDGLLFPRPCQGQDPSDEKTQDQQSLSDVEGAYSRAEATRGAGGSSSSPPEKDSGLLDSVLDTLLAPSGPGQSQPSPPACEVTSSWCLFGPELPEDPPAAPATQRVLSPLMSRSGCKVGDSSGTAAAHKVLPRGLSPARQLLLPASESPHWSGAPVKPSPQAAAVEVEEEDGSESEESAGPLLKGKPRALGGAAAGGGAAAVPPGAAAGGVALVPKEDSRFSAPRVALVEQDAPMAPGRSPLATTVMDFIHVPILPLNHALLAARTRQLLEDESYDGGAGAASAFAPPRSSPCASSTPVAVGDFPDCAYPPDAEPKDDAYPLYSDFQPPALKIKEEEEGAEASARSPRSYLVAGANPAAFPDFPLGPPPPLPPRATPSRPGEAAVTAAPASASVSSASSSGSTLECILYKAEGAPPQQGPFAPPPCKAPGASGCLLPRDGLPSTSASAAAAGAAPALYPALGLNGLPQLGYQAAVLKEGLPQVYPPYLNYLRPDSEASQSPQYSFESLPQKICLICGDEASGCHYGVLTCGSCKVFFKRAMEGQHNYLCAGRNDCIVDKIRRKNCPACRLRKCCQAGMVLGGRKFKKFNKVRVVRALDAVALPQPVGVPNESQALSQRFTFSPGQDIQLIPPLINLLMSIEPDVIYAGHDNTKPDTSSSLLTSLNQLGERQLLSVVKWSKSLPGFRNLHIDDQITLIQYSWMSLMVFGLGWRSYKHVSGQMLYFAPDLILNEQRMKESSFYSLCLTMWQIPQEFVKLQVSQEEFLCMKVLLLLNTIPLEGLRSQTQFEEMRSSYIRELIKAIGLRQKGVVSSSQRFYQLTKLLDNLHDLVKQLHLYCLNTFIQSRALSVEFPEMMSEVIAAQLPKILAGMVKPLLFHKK
Nuclear receptor subfamily 1 group I member 2 (Rattus norvegicus), sequence (Q9R1A7 whole entry, looked up): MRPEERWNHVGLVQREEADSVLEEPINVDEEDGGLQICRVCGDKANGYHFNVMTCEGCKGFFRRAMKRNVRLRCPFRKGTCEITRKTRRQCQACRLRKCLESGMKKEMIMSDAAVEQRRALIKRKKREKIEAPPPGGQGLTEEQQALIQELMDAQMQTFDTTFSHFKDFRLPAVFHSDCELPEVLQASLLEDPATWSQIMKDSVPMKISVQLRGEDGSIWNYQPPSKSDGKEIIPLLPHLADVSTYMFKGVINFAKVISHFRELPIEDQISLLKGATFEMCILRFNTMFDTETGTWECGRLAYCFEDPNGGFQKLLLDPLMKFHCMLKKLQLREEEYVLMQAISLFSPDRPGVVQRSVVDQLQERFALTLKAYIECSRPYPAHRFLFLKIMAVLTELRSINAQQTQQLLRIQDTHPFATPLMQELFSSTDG

Consider `O=C(O)c1ccc(C(=O)O)c(C(=O)O)c1`, for which the Potency result in test [1], in test [2], in test [3], in test [10], in [11] and in test [13] was “inactive” each time. Further, the Potency result in test [14] and in [15] was “inactive” each time. The call in test [4], in test [5], in test [6], in test [7], in test [8] and in [9] was inactive. In test [12], the outcome was inactive.

For `Cc1ccc(S(=O)(=O)N=C=O)cc1`, the Potency result in test [1], in test [2], in test [3], in [16], in test [14] and in test [15] was “inactive” throughout. For the same compound, the compound was classed as inactive in [5], in test [6], in test [7], in test [8], in test [9] and in test [12]. The Potency was 28.2 µM (active) and inactive in test [10]; 6.73 µM (active) and inactive in test [11]; 53.4 µM (active) and inactive in test [13].

As for `COc1ccc(CCC(C)=O)cc1`, the Potency result in [1], in test [2], in test [3], in test [10], in [16] and in test [11] was “inactive” throughout. In addition, the Potency entry in [13], in [14] and in test [15] was “inactive” each time. For the same compound, the outcome in test [4], in test [5], in test [6], in [8], in test [17] and in test [9] was inactive. The result in [12] was inactive.

For the compound `COc1cc(OC)c(C(=O)CCCN2CCCC2)c(OC)c1`, the Potency result in test [1], in [2], in test [3], in test [10], in test [16] and in test [11] was “inactive” in each case. In addition, in test [13], the Potency entry is “inactive”. The compound was called inactive in test [4], in test [5], in [6], in test [7], in test [8] and in test [9]. Besides, the call in test [12] was inactive. For the same compound, the max activation in [18] is -3.14% (inactive).

In the case of `CC(C)CC(=O)CC(C)CC(C)C` (configuration not stated), the Potency result in test [1], in test [2], in test [3], in test [10], in test [16] and in test [11] was “inactive” throughout. For the same compound, the Potency result in test [13] and in test [15] was “inactive” each time. In addition, the outcome in test [4], in [5], in [6], in [8], in test [9] and in test [12] was inactive.

For `O=S(=O)(O)c1ccc(N=Nc2c(O)ccc3cc(S(=O)(=O)O)ccc23)cc1`, the Potency in test [1] is 48.8 µM (active) and 27.3 µM (active); in test [10], 39.8 µM (active) and 30.6 µM (active); in test [11], 54.7 µM (active) and 27.3 µM (active); in test [13] it was 54.7 µM (active) and 30.6 µM (active); in test [15], 31.8 µM (active). For the same compound, the Potency entry in test [2], in test [3], in test [16] and in test [14] was “inactive” each time. Also, the outcome in [4], in [6], in test [7], in [8], in test [17] and in test [9] was inactive. Also, in test [12], the result was inactive.

For the compound `CC(C)=CCl`, the Potency entry in test [1], in test [2], in test [3], in [10], in test [16] and in test [11] was “inactive” throughout. Moreover, in test [13], the Potency entry is “inactive”. The outcome in test [4], in test [5], in test [6], in test [7], in [8] and in test [12] was inactive. Besides, in [15], the Potency was 10.1 µM (active) and inactive.

For `CCc1ccccc1CC`, the Potency result in [1], in test [2], in test [3], in [10], in test [11] and in test [13] was “inactive” each time. The Potency result in [15] is “inactive”. Moreover, the outcome in test [4], in test [5], in [6], in test [7], in [8] and in test [9] was inactive. For the same compound, in [12], the compound was classed as inactive.

Regarding `CCCCCCCCCCN`, the Potency entry in test [1], in test [2], in test [3], in test [10], in test [11] and in test [13] was “inactive” each time. In addition, in [14], the Potency entry is “inactive”. Besides, the call in test [4], in test [6], in [8], in test [9] and in test [12] was inactive. In addition, the Potency in test [15] was 35.8 µM (active) and 12.6 µM (active).
